From PubChem
FEN1 inh = human FEN1 inhibition | 390,000 compounds, 0.35% hits | P39748 | AID 588795 | Recombinant FEN1 flap cleavage, fluorescence, 15 min | Potency, µM (series often up to 114 µM), actives largely listed as inhibitors; also: nearly all actives have a fitted effect of over 65% in size
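Quantitative HTS format: each compound was titrated, incubated with 10 nM nuclease for 15 min at room temperature, then challenged with flap substrate at 50 nM final. Signal change over 15 min gave concentration–effect curves.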
Pol beta inh = DNA polymerase beta (human) inhibition; Pol beta primer extension/strand displacement, fluorescence kinetic; Potency, µM (top dose mostly 114 µM), most hits filed as inhibitors; 340,000 compounds, 1.3% hits
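Preincubation: enzyme (10 nM) with compound, 15 min, RT. Reaction: substrate added to 50 nM final. Reads: 0 and 10 min. Analysis: normalized, Hill fit.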
TDP1 block = blocks human tyrosyl-DNA phosphodiesterase 1; recombinant TDP1, AlphaScreen DNA substrate cleavage; Potency, µM (doses to about 130 µM), usual class: inhibitors; 350,000 compounds, 0.28% hits; AID 485290; also: nearly all actives have a fitted effect of over 40% in size
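Compounds were preincubated with Tdp1 (1 nM final) for 15 min at room temperature before substrate (15 nM final) started a 5 min reaction; beads (10 ug/ml final) were then added for 10 min before AlphaScreen detection.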
POLI inh = blocks human DNA polymerase iota activity; 390,000 compounds, 1% hits; Q9UNA4; Potency, µM (series often up to 115 µM), actives largely listed as inhibitors; Pol iota fluorescent replication assay, 10 min; AID 588590
Target sequence (Q9UNA4 whole entry, looked up): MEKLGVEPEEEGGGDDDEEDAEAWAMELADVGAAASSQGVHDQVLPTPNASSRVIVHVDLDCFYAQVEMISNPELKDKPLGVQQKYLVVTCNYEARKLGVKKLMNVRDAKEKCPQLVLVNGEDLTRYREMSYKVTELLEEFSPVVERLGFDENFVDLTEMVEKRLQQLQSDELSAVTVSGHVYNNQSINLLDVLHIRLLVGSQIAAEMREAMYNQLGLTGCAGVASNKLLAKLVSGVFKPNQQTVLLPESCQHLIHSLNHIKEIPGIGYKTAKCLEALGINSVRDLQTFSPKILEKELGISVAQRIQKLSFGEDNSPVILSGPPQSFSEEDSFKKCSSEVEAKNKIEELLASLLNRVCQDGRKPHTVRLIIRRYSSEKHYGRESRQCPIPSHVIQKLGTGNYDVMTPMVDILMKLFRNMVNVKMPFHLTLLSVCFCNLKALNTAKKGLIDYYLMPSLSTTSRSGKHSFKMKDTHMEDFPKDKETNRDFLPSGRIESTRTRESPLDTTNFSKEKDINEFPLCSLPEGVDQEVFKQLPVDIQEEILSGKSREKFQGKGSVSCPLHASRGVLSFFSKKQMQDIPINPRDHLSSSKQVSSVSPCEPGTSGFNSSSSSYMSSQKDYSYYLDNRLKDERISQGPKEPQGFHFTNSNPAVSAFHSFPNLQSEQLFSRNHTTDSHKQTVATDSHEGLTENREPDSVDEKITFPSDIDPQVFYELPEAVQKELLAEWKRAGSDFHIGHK
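Fluorescent replication assay read twice, at 0 min and 10 min after adding 50 nM (final) substrate. Enzyme (10 nM) and compounds were first incubated 15 min at room temperature; enzyme-free buffer wells were negative controls.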
Pol kappa inh = blocks human DNA polymerase kappa activity; purified Pol kappa, fluorescent DNA synthesis assay, 10 min; Q9UBT6; 400,000 compounds, 0.53% hits; Potency, µM (doses to about 107 µM), hits mostly inhibitors
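10 nM Pol kappa preincubated 15 min at room temperature with compounds, then reaction started with substrate at 50 nM final. Fluorescence read kinetically at 0 and 10 min; buffer-only wells served as negative control.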
POLH inh = DNA polymerase eta (human) inhibition; Q9Y253; recombinant Pol eta, fluorescent DNA replication assay; Potency, µM (doses to about 114 µM), hits mostly inhibitors; 390,000 compounds, 1.2% hits; AID 588591
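Pol eta (10 nM) was preincubated with compounds for 15 min at room temperature, after which fluorescent replication substrate (50 nM final) was added to start the reaction. Fluorescence was read kinetically at 0 and 10 min.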
Numbers stand for hits; - = inactive; ? = inconclusive; . = not tested or not shown; [ ] = remark or other dose. Shown are actives, neighbours in structure and some others; about 2.4% of the full set was active somewhere. Calls follow the shape of the dose curve; as a rule, active = well fitted curve in the direction sought with a large enough effect; inconclusive = small, poorly fitted or top-dose-only effect, or another doubt; inactive = no such curve, though single readings can be large; an effect the other way counts as inactive or inconclusive.

SMILES	FEN1 inh	Pol beta inh	TDP1 block	POLI inh	Pol kappa inh	POLH inh
COc1cccc(NC(=O)CN2C(=O)NC(C)(c3ccc(C)cc3)C2=O)c1 (configuration not stated)	-	-	40µM	-	-	-
O=CN/C=C/c1cc(O)ccc1O	18µM	?	7.9µM	22µM	45µM	50µM
C[C@@]12C=Cc3occc3C1CC[C@@]13C[C@@H](CCC12)[C@@](O)(CO)C3 (some centres not stated)	.	.	-	.	?	.
Cc1cc(-c2ccc(S(=O)(=O)Nc3cccc(Cl)c3C)cc2)on1	-	-	-	-	-	-
COc1ccc(C(=O)n2nc(-c3ccco3)nc2SC)cc1OC	-	?	-	32µM	-	?
CCCC(=O)N1CCN(c2nc3ccc(Br)cc3s2)CC1	25.1µM	-	-	-	-	-
CCOc1cc(/C=N/n2c(COc3ccccc3)n[nH]c2=S)ccc1O	-	-	.	-	-	-
CC(C)(C)n1ncc2c(=O)n(Cc3cccc(F)c3)cnc21	-	.	.	-	-	.
O=C(OCC#CCSc1nnc(-c2cccc3ccccc23)o1)c1ccc(F)nc1	.	.	-	.	.	.
O=C(NNC(=O)c1ccccc1Cl)c1ccccc1Cl	-	89µM	-	-	-	-
Cc1ccn2c(NCc3ccco3)c(-c3ccccc3)nc2c1	-	.	-	?	-	.
C#CCOCCOCCOCCNc1nc(N2CCN(C(=O)C(Cc3ccc(O)cc3)n3cc(C(N)CC(C)C)nn3)CC2)nc(N2CCN(C(=O)C(Cc3cc4ccccc4[nH]3)n3cc(C(N)Cc4ccc(O)cc4)nn3)CC2)n1 (configuration not stated)	.	35.5µM	-	.	.	.
COc1ccc(C(=O)CSc2ccc(-c3ccccc3)nn2)cc1	-	-	-	-	-	-
O=[N+]([O-])c1cc(/C=N\Nc2nccs2)ccc1O	.	3.98µM	?	.	.	.
O=C(Nc1cccnc1)c1cc2c(ccc3ccccc32)o1	-	31.6µM	.	50.1µM	?	?
Cc1ccc(C)c(-n2c(CCC(=O)O)ccc2-c2ccc(Cl)cc2)c1	-	7.9µM	.	-	-	-
O=C(N/N=C/c1cccnc1)c1cccc(Cl)c1	-	-	.	-	-	-
CN(C)c1ccc(/C=C/c2ccnc3ccc(I)cc23)cc1	-	.	.	-	-	.
COc1ccc(/C=C/c2ccc3ccccc3n2)c(OC)c1	?	.	.	-	-	.
COc1cccc(CNC(=O)CSC2=Nc3ccccc3C3=NC(C)C(=O)N23)c1OC (configuration not stated)	-	-	-	-	-	-
COc1ccccc1NC(C)=O	-	-	-	?	-	-
O=c1c2ccccc2nc(COc2ccccc2)n1/N=C/c1ccc(O)c(O)c1	-	?	-	?	?	31.6µM
Cn1c(SCC(=O)c2cc(Cl)c(Cl)s2)nnc1-c1ccco1	-	20µM	-	16µM	32µM	?
Cc1ccc(N2C(=O)c3cccc4c(N)ccc(c34)C2=O)c2cccnc12	?	?	.	79.4µM	?	?
OCC1O[C@H]([S-])[C@H](O)[C@@H](O)[C@@H]1O.[Au+] (some centres not stated)	.	.	.	.	5.3µM	.
SMILES	FEN1 inh	Pol beta inh	TDP1 block	POLI inh	Pol kappa inh	POLH inh
COc1ccc(C2CC(c3ccccc3)=NN2C(=O)CCCC(=O)O)cc1 (configuration not stated)	-	-	-	-	-	-
Cc1ccc(CSC2=Nc3ccccc3C3=NC(CC(=O)NCc4ccco4)C(=O)N23)cc1 (configuration not stated)	-	25µM	-	?	?	?
COC(=O)c1ccc(Cn2c(SCc3ccc(F)cc3)nc3ccncc32)cc1	-	-	-	-	-	-
CCN(c1ccccc1)S(=O)(=O)c1cc(C(=O)OC(C)C(=O)Nc2ccc3c(c2)OCCO3)ccc1C (configuration not stated)	-	10µM	.	?	?	?
O=c1cc(CSc2nnc(NC3CCCCC3)s2)nc2sccn12	-	-	-	-	-	-
O=C1/C(=C\c2ccco2)CCC/C1=C\c1ccco1	?	7.1µM	-	2.8µM	8.9µM	?
CC(=O)NCCNc1nc(-c2cccc(NS(C)(=O)=O)c2)nc2ccccc12	.	.	.	.	-	.
CN(Cc1ccccc1)C(=O)CSc1nc2ccccc2n1Cc1ccccc1F	-	-	-	-	-	-
COc1ccccc1/C=c1\sc2nc(-c3ccccc3OC)nn2c1=O	-	-	-	-	-	-
CC(=O)Oc1ccccc1C(=O)Nc1ccccc1	-	.	.	?	-	-
O=C1C=C(O)CC(c2ccc(Cl)cc2)C1 (configuration not stated)	-	50µM	-	-	-	?
COc1ccc(OC)c(-c2nnc3n2N=C(c2ccccc2OC)CS3)c1	.	.	-	.	.	.
CC1(C)N([O-])C2=C(CCCC2)[N+]1=O	-	25µM	-	?	?	22µM
O=S(=O)(Nc1nccs1)c1ccc(NS(=O)(=O)c2c(F)cc(F)c(Cl)c2F)cc1	-	.	-	?	-	50µM
O=C(CSc1nc2ccccc2c(=O)n1Cc1ccccc1)Nc1ccc(Br)cc1C(=O)O	-	?	-	?	-	89.1µM
Cc1nnc(NC(=O)c2nc(S(=O)(=O)Cc3ccccc3C)ncc2Cl)s1	-	?	-	?	-	56µM
CC(C(=O)c1ccccc1)[n+]1ccc(Cl)c2ccc(Cl)cc21 (configuration not stated)	-	.	.	-	-	.
O=C(N/N=C/c1ccc(F)cc1)c1cc(-c2ccc3c(c2)OCO3)n[nH]1	-	?	.	-	-	-
CC(C)n1cc(/C=N/Nc2ccc(Cl)c(C(=O)O)c2)c2ccccc21	.	31.6µM	.	.	.	.
CCCCNS(=O)(=O)c1ccc2nc(SCC(=O)Nc3ccccc3)[nH]c2c1	-	-	-	-	-	-
CN(C)c1ccc(/C=C/c2ccc3ccccc3[n+]2[O-])cc1	-	.	.	-	-	.
COc1cccc(N2CCN(C(=O)CCS(=O)(=O)c3ccc4c(c3)oc(=O)n4C)CC2)c1	-	?	-	71µM	?	?
COc1ccc(N(C(=O)Cn2nnc3ccccc32)C(C(=O)NCc2ccccc2)c2ccc(F)cc2)cc1 (configuration not stated)	-	-	-	-	-	-
CNc1ccc(C=C2C=CC=C2)cc1	-	.	.	5µM	?	.
Cc1ccc(-c2cc(-c3ccco3)c3c(N)c(C(=O)NN)oc3n2)cc1	?	-	-	?	-	?
CC(=O)Nc1ccc(S(=O)(=O)N2CCCN(S(=O)(=O)c3ccc4c(c3)OCCO4)CC2)cc1	.	.	-	.	.	.
